According to PubChem BioAssay AID1159580 (chemical genetic matrix, 2015):
Hit rate of the full screen: of about 5,500 compounds, about 2,000 (36%) were called active. Not shown: some 18% with an inconclusive outcome. No stated cut-off is given here; in the data, active means normalized growth mostly below about 0.91 (no sharp cut-off); inconclusive means no clear call, values can overlap the other calls; inactive means mostly above about 0.92. The list shows a part of the results.

Assay: chemical genetic growth profiling, strain panel (AID 1159580);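 further: tested at 20 µM; growth read once vehicle control cultures reached saturation at 30 °C; 1 = growth at the plate median or of vehicle wells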
Conditions: S. cerevisiae deletion strains, growth OD

Measured: normalized growth

O=C(Nc1ccc(F)cc1F)c1cc(Cl)c(-n2cccc2)c(Cl)c1
active: locus YHR030C, strain SLT2, stronger effect = lower value 0.784 | locus YLR113W, strain HOG1, stronger effect = lower value 0.788 | locus YPL256C, strain CLN2, stronger effect = lower value 0.829
inactive: locus YAR019C, strain CDC15, stronger effect = lower value 0.975 | locus YBL105C, strain PKC1, stronger effect = lower value 0.972 | locus YBR135W, strain CKS1, stronger effect = lower value 0.971 | locus YBR136W, strain MEC1, stronger effect = lower value 0.969 | locus YBR160W, strain CDC28, stronger effect = lower value 0.973 | locus YDL017W, strain CDC7, stronger effect = lower value 0.974 | locus YDL028C, strain MPS1, stronger effect = lower value 0.969 | locus YDL101C, strain DUN1, stronger effect = lower value 0.984 | locus YDL108W, strain KIN28, stronger effect = lower value 0.974 | locus YDL132W, strain cdc53, stronger effect = lower value 0.976 | locus YDL214C, strain PRR2, stronger effect = lower value 0.942 | locus YDR052C, strain DBF4, stronger effect = lower value 0.98 | locus YDR054C, strain cdc34, stronger effect = lower value 0.961 | locus YDR226W, strain ADK1, stronger effect = lower value 0.97 | locus YDR477W, strain SNF1, stronger effect = lower value 0.936 | locus YER123W, strain YCK3, stronger effect = lower value 0.905 | locus YER133W, strain GLC7, stronger effect = lower value 0.898 | locus YFL009W, strain cdc4, stronger effect = lower value 0.97 | locus YFL029C, strain CAK1, stronger effect = lower value 0.967 | locus YFR003C, strain YPI1, stronger effect = lower value 0.975 | locus YFR019W, strain FAB1, stronger effect = lower value 0.944 | locus YFR028C, strain CDC14, stronger effect = lower value 0.977 | locus YGR040W, strain KSS1, stronger effect = lower value 0.94 | locus YGR052W, strain FMP48, stronger effect = lower value 0.984 | locus YGR092W, strain DBF2, stronger effect = lower value 0.942 | locus YHR079C, strain IRE1, stronger effect = lower value 0.864 | locus YHR082C, strain KSP1, stronger effect = lower value 1.05 | locus YHR205W, strain SCH9, stronger effect = lower value 0.911 | locus YIL147C, strain SLN1, stronger effect = lower value 0.976 | locus YJL095W, strain BCK1, stronger effect = lower value 0.866 | locus YJL128C, strain PBS2, stronger effect = lower value 0.953 | locus YJL157C, strain FAR1, stronger effect = lower value 0.934 | locus YJR016C, strain ILV3, stronger effect = lower value 0.985 | locus YJR066W, strain TOR1 (second series), stronger effect = lower value 0.869 | locus YJR066W, strain TOR1, stronger effect = lower value 0.993 | locus YKL048C, strain ELM1, stronger effect = lower value 0.953 | locus YKL067W, strain YNK1, stronger effect = lower value 0.928 | locus YKL101W, strain HSL1, stronger effect = lower value 0.929 | locus YKL193C, strain SDS22, stronger effect = lower value 0.983 | locus YKL203C, strain TOR2, stronger effect = lower value 0.968 | locus YLR133W, strain CKI1, stronger effect = lower value 0.942 | locus YLR403W, strain SFP1, stronger effect = lower value 0.902 | locus YML070W, strain DAK1, stronger effect = lower value 0.925 | locus YMR001C, strain CDC5, stronger effect = lower value 0.973 | locus YMR205C, strain PFK2 (second series), stronger effect = lower value 0.959 | locus YMR277W, strain FCP1, stronger effect = lower value 0.963 | locus YNL006W, strain LST8, stronger effect = lower value 0.977 | locus YNL020C, strain ARK1, stronger effect = lower value 0.911 | locus YNL161W, strain CBK1, stronger effect = lower value 0.967 | locus YNL183C, strain NPR1, stronger effect = lower value 0.951 | locus YNL207W, strain RIO2, stronger effect = lower value 0.97 | locus YNL222W, strain SSU72, stronger effect = lower value 0.977 | locus YNL307C, strain MCK1 (second series), stronger effect = lower value 0.926 | locus YOL078W, strain AVO1, stronger effect = lower value 0.981 | locus YOL136C, strain PFK27, stronger effect = lower value 0.925 | locus YOR061W, strain CKA2, stronger effect = lower value 0.926 | locus YOR119C, strain RIO1, stronger effect = lower value 0.999 | locus YOR231W, strain MKK1, stronger effect = lower value 0.88 | locus YOR329C, strain SCD5, stronger effect = lower value 0.968 | locus YPL031C, strain PHO85, stronger effect = lower value 0.922 | locus YPL153C, strain RAD53, stronger effect = lower value 0.928 | locus YPL204W, strain HRR25, stronger effect = lower value 0.908 | locus YPL209C, strain IPL1, stronger effect = lower value 0.975 | locus YPR025C, strain CCL1, stronger effect = lower value 0.968 | locus YPR106W, strain ISR1, stronger effect = lower value 0.978 | locus YPR111W, strain DBF20, stronger effect = lower value 0.962 | strain NNK1, stronger effect = lower value 0.977 | strain TSCII, stronger effect = lower value 0.968
